Test results: PubChem BioAssay (Tox21)
Activity calls are given as the source filed them. The call rests on the fitted dose curve; in most records, active means well fitted curve in the direction sought with a large enough effect in the repeat runs; inconclusive means weak or mixed curves; inactive means flat fitted curve, though single readings scatter.

Columns and labels:
[1] = qHTS assay to test for compound auto fluorescence at 535 nm (green) in HEK293 cells (AID 720680)
[2] = qHTS assay to test for compound auto fluorescence at 460 nm (blue) in HEK293 cell free culture (AID 720681)
Summary of the method: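 Blue fluorescence (Ex 405/Em 460 nm, triamterene-equivalent) was read immediately after pin transfer of compound or DMSO into medium (DMEM, 10% FBS) without cells.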

[3] = qHTS assay to test for compound auto fluorescence at 535 nm (green) in HEK293 cell free culture (AID 720682)
Summary of the method: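 Using fluorescein as calibrant, autofluorescence was quantified at 485/535 nm in cell-free DMEM containing 10% FBS after pintool addition of compound or vehicle.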

[4] = qHTS assay to test for compound auto fluorescence at 590 nm (red) in HEK293 cell free culture (AID 720683)
Summary of the method: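 Red-channel autofluorescence of compounds in culture medium (DMEM, 10% FBS), no cells, measured at 540/590 nm. Rose Bengal sodium is the reference fluorophore for equivalence.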

[5] = qHTS assay to test for compound auto fluorescence at 590 nm (red) in HepG2 cell free culture (AID 720684)
Summary of the method: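 Cell-free; medium MEM + 10% FBS; compound or DMSO added by pintool; read Ex 540/Em 590 nm; Rose Bengal sodium as red reference fluorophore.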

[6] = qHTS assay to test for compound auto fluorescence at 460 nm (blue) in HepG2 cell free culture (AID 720685)
Summary of the method: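 Cell-free plates of MEM plus 10% FBS received 23 nL compound or DMSO vehicle; blue-channel (405/460 nm) intensity scored against triamterene as reference fluorophore.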

[7] = qHTS assay to test for compound auto fluorescence at 535 nm (green) in HepG2 cell free culture (AID 720686)
[8] = qHTS assay to test for compound auto fluorescence at 460 nm (blue) in HepG2 cells (AID 720687)
Summary of the method: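 Blue-channel autofluorescence (Ex/Em 405/460 nm, triamterene-equivalent) was measured after 1 hr compound exposure at 37 C, 5% CO2. Cells were HepG2, plated overnight at 37 C in MEM plus 10% FBS.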

Measured: outcome

CCOP(=O)(OCC)Oc1ccc([N+](=O)[O-])cc1
inactive: all assays above

Clc1cc(C(Cl)(Cl)Cl)cnc1Cl
not listed: [8]
inactive: all other assays above

CC[C@H]1C[C@H]2[C@@H]3CCC4=CC(=O)CC[C@@H]4[C@H]3CC[C@]2(C)[C@H]1O
inactive: all assays above

O=S(=O)(Cl)c1ccccc1
inactive: all assays above

CCC(Cl)CCl (stereo unspecified)
inactive: all assays above

CCC(C)(NC(=O)c1cc(Cl)c(C)c(Cl)c1)C(=O)CCl (stereo unspecified)
inactive: all assays above

CCOP(=S)(Oc1ccc([N+](=O)[O-])cc1)c1ccccc1 (stereo unspecified)
inactive: all assays above

CCn1cc[n+](C)c1
inactive: all assays above

COC(C)(C)CCC[C@H](C)C/C=C/C(C)=C/C(=O)OC(C)C
inactive: all assays above

O=C(O)C(F)(F)C(F)(F)C(F)(F)C(F)(F)C(F)(F)C(F)(F)C(F)(F)C(F)(F)C(F)(F)C(F)(F)F
inactive: all assays above

C=COC(C)=O
inactive: all assays above

Clc1cccc(SC2CCNCC2)n1
inactive: all assays above

O=[N+]([O-])C(Br)(CO)CO
inactive: all assays above

CCCCN=C=O
not listed: [8]
inactive: all other assays above

CO/C=C(/C(=O)OC)c1ccccc1COc1cccc(C(F)(F)F)n1
inactive: all assays above

Clc1cccc2ccccc12
not listed: [8]
inactive: all other assays above

CC(=O)c1cc2c(cc1C)C(C)(C)C(C)CC2(C)C (stereo unspecified)
inactive: all assays above

CCOC(=O)C(Cl)C(C)=O (stereo unspecified)
inactive: all assays above

IC(I)=C(I)I
inactive: all assays above

C(=NC1CCCCC1)=NC1CCCCC1
inactive: all assays above

NC(=O)CI
not listed: [8]
inactive: all other assays above

C/C(=C\c1ccccc1)[N+](=O)[O-]
not listed: [8]
inactive: all other assays above

Cc1ccc(N)cc1C
inactive: all assays above

CCCC(Cn1cncn1)c1ccc(Cl)cc1Cl (stereo unspecified)
inactive: all assays above

N#CCc1ccccc1
not listed: [8]
inactive: all other assays above

CC(C)O.CC(C)O.OCCN(CCO)CCO.OCCN(CCO)CCO.[Ti]
inactive: all assays above

CN1C(=O)C(O)N=C(c2ccccc2)c2cc(Cl)ccc21 (stereo unspecified)
inactive: all assays above

C#CCOC(C(=O)OCCN(C)C)(c1ccccc1)c1ccccc1
inactive: all assays above

O=C(O)c1ccccc1C(=O)Nc1cccc2ccccc12
inactive: all assays above

Cn1cc[n+](C)c1 (tested in a mixture with another compound)
not listed: [8]
inactive: all other assays above

ClCc1ccccc1
inactive: all assays above
